We go through nine compounds from PubChem BioAssay (NCATS).

“And” between values parts separate entries of the source, which are not always exact repeats. Equal values may be shown once. Records with an inconclusive call do not appear. The source made the active and inactive calls. Unless noted, the call rests on the fitted dose curve; in most records, active means well fitted curve in the direction sought with a large enough effect; inconclusive means small, poorly fitted or top-dose-only effect, or another doubt; inactive means no such curve, though single readings can be large; an effect the other way counts as inactive or inconclusive.

Experiment [1] concerns the target Vitamin D3 receptor (Homo sapiens) (UniProt P11473). The experiment in a line: qHTS assay for small molecule agonists of vitamin D receptor signaling (AID 588543; calls by dose curve;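 further: 0% = DMSO basal and 100% = reference agonist control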). Conditions: HEK293T VDR-UAS-bla, beta-lactamase ratio, 16 h; series mostly up to 76.8 µM. Summed up:
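Reporter cells (HEK293T, VDR-UAS-bla) were seeded in medium with 2% charcoal-stripped serum and incubated 5 h, then compounds in concentration series were added for 16 h at 37 °C. Stimulation was scaled between DMSO basal and 50 nM 1α,25-dihydroxyvitamin D3.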
(In general: Quantitative high-throughput screening tests each substance at several concentrations.)

Experiment [2] has as its target Voltage-gated inwardly rectifying potassium channel KCNH2 (Homo sapiens) (UniProt Q12809). The experiment in a line: qHTS Assay for Small Molecule Inhibitors of the Human hERG Channel Activity (AID 588834).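 Further: top concentration of the series differs between compounds; on the % scale 0 is the no-effect control and ±100 the full control effect; lower thallium flux fluorescence means stronger hERG block; nearly all actives have a fitted effect of over 50% in size.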 Conditions: U2OS BacMam hERG, FluxOR thallium flux fluorescence; series mostly up to 46.1 µM. The procedure, abridged:
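Step 1: BacMam hERG transduction of U2OS, 4 hrs RT. Step 2: overnight 37 °C, plate 2000 cells/well, 4 hr. Step 3: FluxOR load, compound 10 min, stimulate, read fluorescence.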

Experiment [3] concerns the target Luciferin 4-monooxygenase (Photinus pyralis) (UniProt P08659). The experiment in a line: Biochemical firefly luciferase enzyme assay for NPC (AID 624030).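 Further: purified P. pyralis luciferase at 10 nM with luciferin and ATP substrate; 0% = DMSO and -100% = full luciferase inhibition by PTC124 control; nearly all actives have a fitted effect of over 70% in size.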 Particulars: purified P. pyralis luciferase, luminescence, 5 min; series mostly up to 58.6 µM. The procedure, abridged:
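Purified P. pyralis luciferase at 10 nM in 50 mM Tris Acetate (final), luminescence read within 5 minutes of enzyme addition to compounds. Activity normalised to PTC124 versus DMSO; concentration-response curves classed by r2, magnitude and activity.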

A short description of experiment [4]: S16 Schwann cell viability assay (CellTiter-Glo assay) (AID 624031).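 Further: cellular ATP luminescence as a viability measure; plate controls were DMSO-treated cells for no effect and cell-free wells for full effect; nearly all actives have a fitted effect of over 70% in size.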 Conditions: S16 rat Schwann cells viability, 24 h; series mostly up to 57.5 µM. The procedure, abridged: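 This viability control uses native rat S16 Schwann cells grown in DMEM plus 10% FBS. After a 24 h compound treatment at 37 °C, CellTiter-Glo luminescence reports ATP content, scaled against DMSO-treated and cell-free wells.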
For orientation: Cellular ATP, detected with luciferase, serves as a proxy for viable cell number.

A short description of experiment [5]: S16 Schwann cell PMP22 intronic element firefly luciferase assay (AID 624032). Further: nearly all actives have a fitted effect of over 30% in size. Further: potency means the concentration at half of the fitted maximal effect. Conditions: S16 rat Schwann cells, PMP22 element FLuc, 24 h; series mostly up to 57.5 µM. Summed up:
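Rat S16 Schwann cells stably carrying firefly luciferase driven by a PMP22 intronic element, in 10% FBS, treated 24 h at 37 C. ONE-Glo luminescence normalized to PTC124 control and DMSO (0%); curves classed by r2, magnitude and activity.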

The target in experiment [6] is Vitamin D3 receptor (Homo sapiens) (UniProt P11473). The experiment in a line: qHTS assay for small molecule antagonists of vitamin D receptor signaling (AID 588541; calls by dose curve;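 further: receptor activated by calcitriol during compound treatment; on the % scale 0 is the no-effect control and ±100 the full control effect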). Conditions: HEK293T VDR-UAS-bla, beta-lactamase ratio, antagonist mode; series mostly up to 76.7 µM. The procedure, abridged:
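VDR-UAS-bla HEK293T cells in 2% charcoal-stripped FBS were stimulated with 1-alpha,25-dihydroxyvitamin D3 (3 nM final) plus compound for 16 h at 37 C. The beta-lactamase CCF4 readout was normalized to 50 nM agonist and DMSO, and Hill fits gave IC50.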

Experiment [7] can be described thus: qHTS assay for small molecule agonists of retinoid X receptor alpha signaling (AID 588544; calls by dose curve). Conditions: HEK293T RXRa-UAS-bla, beta-lactamase reporter, 18 h; 530 nm emission.
The target of experiment [8] is Retinoic acid receptor RXR-alpha (Homo sapiens) (UniProt P19793). The description is as above. Conditions: HEK293T RXRa-UAS-bla, beta-lactamase reporter, 18 h; series mostly up to 76.7 µM.
Retinoic acid receptor RXR-alpha (Homo sapiens), sequence (P19793 whole entry, looked up): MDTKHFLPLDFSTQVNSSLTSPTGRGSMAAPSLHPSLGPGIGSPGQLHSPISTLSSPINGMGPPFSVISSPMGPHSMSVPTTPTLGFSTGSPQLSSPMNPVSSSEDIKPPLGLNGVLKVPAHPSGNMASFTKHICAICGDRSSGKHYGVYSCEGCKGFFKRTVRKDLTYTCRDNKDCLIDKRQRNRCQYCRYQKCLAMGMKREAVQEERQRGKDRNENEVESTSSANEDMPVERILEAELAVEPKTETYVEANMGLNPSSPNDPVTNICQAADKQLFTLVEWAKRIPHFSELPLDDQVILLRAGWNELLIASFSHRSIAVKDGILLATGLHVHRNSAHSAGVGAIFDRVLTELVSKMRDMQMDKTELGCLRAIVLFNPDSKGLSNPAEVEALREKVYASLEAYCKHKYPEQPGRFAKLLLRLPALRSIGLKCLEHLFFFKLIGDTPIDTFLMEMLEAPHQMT
Experiment [9] concerns the target Thyroid hormone receptor beta (Homo sapiens) (UniProt P10828). The experiment in a line: qHTS assay for small molecule agonists of thyroid hormone receptor beta signaling (AID 588545; calls by dose curve;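 further: 0% = DMSO only and 100% = 10 nM T3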). Conditions: TR-UAS-bla GripTite HEK 293, beta-lactamase ratio, agonist mode, 18 h, percent of T3 response, DMSO as zero; series mostly up to 76.7 µM. Summed up: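 TR-UAS-bla-GripTite HEK 293 cells in medium with 2% charcoal/dextran FBS, 0.1 mM NEAA and 1 mM sodium pyruvate were treated with titrated compounds for 18 hrs at 37 C. Beta-lactamase reporter was read with CCF4 dye (ex 405, em 460/530 nm); EC50 from Hill fits.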

The nature of experiment [10]: qHTS assay for small molecule antagonists of retinoid X receptor alpha signaling (AID 588546).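 Further: cells stimulated with 9-cis-retinoic acid as agonist; on the % scale 0 is the no-effect control and ±100 the full control effect.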 Particulars: HEK293T RXRa-UAS-bla, beta-lactamase ratio, antagonist mode; measured here: W530 green channel, cytotoxicity proxy. Summed up: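 Beta-lactamase reporter inhibition, read as CCF4 fluorescence ratio (ex 405, em 460/530 nm) after 2 h at RT. HEK293T UAS-bla cells, 2500/well, were stimulated with 9-cis-RA at 500 or 100 nM final alongside test compound for 18 h at 37 C.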

The target of experiment [11] is Thyroid hormone receptor beta (Homo sapiens) (UniProt P10828). The experiment in a line: qHTS assay for small molecule antagonists of thyroid hormone receptor beta signaling (AID 588547; active means well fitted inhibition curve with a large enough effect in the signal ratio, with a control signal flat, not every such curve was filed as active; the % refers to the signal ratio;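 further: cells stimulated with 0.4 nM T3 agonist during compound exposure; on the % scale 0 is the no-effect control and ±100 the full control effect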). Conditions: TR-UAS-bla HEK293, beta-lactamase ratio, antagonist mode, 18 h. The procedure, abridged: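 TR-UAS-bla GripTite HEK293 cells in 2% charcoal/dextran FBS medium; compounds 0.59 nM to 92 uM with T3 at 0.4nM final, 18 h at 37 C. Beta-lactamase read by CCF4 fluorescence (460/530 nm); Hill fits gave IC50 and efficacy.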
Thyroid hormone receptor beta (Homo sapiens), sequence (P10828 whole entry, looked up): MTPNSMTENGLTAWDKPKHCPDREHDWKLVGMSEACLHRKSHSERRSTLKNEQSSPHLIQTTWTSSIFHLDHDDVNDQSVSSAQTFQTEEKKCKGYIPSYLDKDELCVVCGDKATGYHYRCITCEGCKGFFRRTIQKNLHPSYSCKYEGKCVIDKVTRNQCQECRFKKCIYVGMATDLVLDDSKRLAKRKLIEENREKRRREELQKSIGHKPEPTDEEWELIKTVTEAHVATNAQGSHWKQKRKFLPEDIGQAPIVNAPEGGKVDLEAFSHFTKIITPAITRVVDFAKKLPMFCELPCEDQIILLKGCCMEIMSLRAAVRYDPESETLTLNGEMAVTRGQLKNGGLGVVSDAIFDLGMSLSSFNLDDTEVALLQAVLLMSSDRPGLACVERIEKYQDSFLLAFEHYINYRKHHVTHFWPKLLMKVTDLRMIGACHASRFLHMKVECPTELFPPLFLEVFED

A short description of experiment [12]: S16 Schwann cell PMP22 intronic element beta-lactamase assay (AID 624044; calls by dose curve;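 further: 0% = DMSO and -100% = potassium clavulanate positive control; nearly all actives have a fitted effect of over 15% in size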). Conditions: S16 rat Schwann cells, PMP22 element beta-lactamase FRET, 24 h; series mostly up to 38.3 µM. The procedure, abridged:
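Beta-lactamase reporter under a PMP22 intronic regulatory element in stable S16 rat Schwann cells; 24 h compound exposure. 460 nm blue signal normalized between DMSO (0%) and potassium clavulanate, with 535 nm FRET tracking viability; curves classed by r2 and response.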

The target of experiment [13] is Glutaminase kidney isoform, mitochondrial (Homo sapiens) (UniProt O94925). The experiment in a line: qHTS for Inhibitors of Glutaminase (GLS): LOPAC Validation (AID 624146).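 Further: glutamate product detected by oxidase and peroxidase coupled Amplex red fluorescence gain; on the % scale 0 is the no-effect control and ±100 the full control effect; nearly all actives have a fitted effect of over 60% in size.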 Particulars: glutaminase enzyme activity inhibition; series mostly up to 46.1 µM. The procedure, abridged:
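Read-out is an Amplex red fluorescence increase coupled through glutamate oxidase and HRP, measured before and after 30 min room-temperature incubation. hKGA is in 45 mM KH2PO4 (pH 8.2) with 0.02% Tween-20; glutamine added as 1mM solution.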

Experiment [14] is described as follows: qHTS of Trypanosoma Brucei Inhibitors: LOPAC Validation (AID 624147). Further: 0% is about no effect. Conditions: purified enzyme assay, luminescence, 45 min; series mostly up to 57.5 µM. The procedure, abridged: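 Screened from lowest to highest concentration, compounds were pinned into TbPYK/substrate mixtures, and ADP (130 uM final) was added. Plates sat at room temperature for 45 min prior to Kinase-Glo Plus detection by luminescence.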

The target in experiment [15] is Glucagon-like peptide 1 receptor (Homo sapiens) (UniProt P43220). The experiment in a line: qHTS of GLP-1 Receptor Agonists: LOPAC Validation (AID 624148).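 Further: 0% is about no effect; higher luminescence signal means agonism.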 Conditions: GLP-1R agonist cell assay; series mostly up to 46.1 µM. Summed up:
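HEK293 cells stably co-expressing GLP-1R and a cAMP-responsive luciferase reporter, plated 12 hours before compound, then incubated 4-6 hr at 37 deg C. Luminescence read 12 min after detection reagent.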

A short description of experiment [16]: qHTS of Nrf2 Activators: LOPAC Validation (AID 624149). Further: 0% is about no effect. Particulars: Nrf2/ARE reporter cell assay; series mostly up to 46.1 µM. The procedure, abridged:
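Cells (AREc32_Fluc) are plated at 1000 per well in OPTI-MEM containing 5% FBS and left overnight. Compounds are pinned in and incubated 24 hr at 37 deg C, and firefly luciferase is detected with Steady-Glo.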

A short description of experiment [17]: HTS Assay for Allosteric Antagonists of the Human D2 Dopamine Receptor: Hit Validation in HTRF (AID 624455).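 Further: stable D1 dopamine receptor cell line scored for blocking the D1 response; on the % scale 0 is the no-effect control and ±100 the full control effect.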 Particulars: Cells stably expressing D1 dopamine receptor, inhibition mode; series mostly up to 46.1 µM. The procedure, abridged: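 Inhibition of the D1-mediated response is measured by HTRF in cells that stably express the D1 dopamine receptor. Compounds reaching this step are hits from calcium-flux antagonism testing at EC80 dopamine in inducible Hek293 Trex D2 cells.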
In general terms: Time-resolved FRET reads energy transfer from a long-lived donor to a nearby acceptor.

Luciferin 4-monooxygenase (Photinus pyralis), sequence (P08659 whole entry, looked up): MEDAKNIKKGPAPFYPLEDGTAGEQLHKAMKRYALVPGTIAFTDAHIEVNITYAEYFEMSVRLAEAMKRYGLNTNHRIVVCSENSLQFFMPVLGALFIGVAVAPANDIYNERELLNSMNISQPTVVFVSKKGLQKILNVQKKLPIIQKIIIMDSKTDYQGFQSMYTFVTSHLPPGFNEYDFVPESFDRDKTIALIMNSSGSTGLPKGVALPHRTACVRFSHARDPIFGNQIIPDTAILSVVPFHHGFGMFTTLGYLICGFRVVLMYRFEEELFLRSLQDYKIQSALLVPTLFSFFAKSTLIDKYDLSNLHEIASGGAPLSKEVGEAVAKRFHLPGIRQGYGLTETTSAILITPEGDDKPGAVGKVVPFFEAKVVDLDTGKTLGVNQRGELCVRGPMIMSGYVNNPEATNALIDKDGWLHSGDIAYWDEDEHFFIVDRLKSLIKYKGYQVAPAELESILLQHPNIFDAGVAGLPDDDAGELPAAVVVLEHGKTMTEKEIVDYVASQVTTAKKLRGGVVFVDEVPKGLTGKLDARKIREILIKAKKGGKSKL
Voltage-gated inwardly rectifying potassium channel KCNH2 (Homo sapiens), sequence (Q12809 whole entry, looked up): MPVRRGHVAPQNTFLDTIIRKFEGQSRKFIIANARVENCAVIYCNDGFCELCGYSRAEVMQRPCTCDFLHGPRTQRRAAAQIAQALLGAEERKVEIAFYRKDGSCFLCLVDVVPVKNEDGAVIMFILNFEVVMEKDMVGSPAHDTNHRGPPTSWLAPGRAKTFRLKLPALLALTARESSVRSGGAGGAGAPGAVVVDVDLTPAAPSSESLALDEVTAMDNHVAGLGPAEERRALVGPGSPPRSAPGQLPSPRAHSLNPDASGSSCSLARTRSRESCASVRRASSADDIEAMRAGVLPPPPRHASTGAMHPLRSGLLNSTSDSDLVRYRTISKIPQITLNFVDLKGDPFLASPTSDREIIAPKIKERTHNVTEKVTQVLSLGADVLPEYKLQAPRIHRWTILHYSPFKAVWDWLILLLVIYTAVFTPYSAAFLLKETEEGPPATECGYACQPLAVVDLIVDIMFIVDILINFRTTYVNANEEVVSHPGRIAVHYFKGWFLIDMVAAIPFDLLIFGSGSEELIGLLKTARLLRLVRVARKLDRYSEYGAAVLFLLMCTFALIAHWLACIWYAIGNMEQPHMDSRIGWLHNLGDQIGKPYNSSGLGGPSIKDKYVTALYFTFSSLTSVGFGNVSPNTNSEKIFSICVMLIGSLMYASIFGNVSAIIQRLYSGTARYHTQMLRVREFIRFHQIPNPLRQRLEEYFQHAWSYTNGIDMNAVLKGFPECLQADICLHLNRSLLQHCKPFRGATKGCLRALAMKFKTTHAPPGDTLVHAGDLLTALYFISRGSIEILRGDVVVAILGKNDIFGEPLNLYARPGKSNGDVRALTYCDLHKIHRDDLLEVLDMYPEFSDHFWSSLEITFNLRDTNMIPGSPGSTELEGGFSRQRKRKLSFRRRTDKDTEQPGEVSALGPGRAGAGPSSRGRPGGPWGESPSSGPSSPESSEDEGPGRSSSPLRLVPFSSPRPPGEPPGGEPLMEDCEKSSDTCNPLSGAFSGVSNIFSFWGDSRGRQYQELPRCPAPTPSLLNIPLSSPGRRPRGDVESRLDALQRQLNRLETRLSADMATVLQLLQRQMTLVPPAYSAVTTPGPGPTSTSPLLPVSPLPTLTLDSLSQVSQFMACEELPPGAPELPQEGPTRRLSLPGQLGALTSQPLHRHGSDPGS
Vitamin D3 receptor (Homo sapiens), sequence (P11473 whole entry, looked up): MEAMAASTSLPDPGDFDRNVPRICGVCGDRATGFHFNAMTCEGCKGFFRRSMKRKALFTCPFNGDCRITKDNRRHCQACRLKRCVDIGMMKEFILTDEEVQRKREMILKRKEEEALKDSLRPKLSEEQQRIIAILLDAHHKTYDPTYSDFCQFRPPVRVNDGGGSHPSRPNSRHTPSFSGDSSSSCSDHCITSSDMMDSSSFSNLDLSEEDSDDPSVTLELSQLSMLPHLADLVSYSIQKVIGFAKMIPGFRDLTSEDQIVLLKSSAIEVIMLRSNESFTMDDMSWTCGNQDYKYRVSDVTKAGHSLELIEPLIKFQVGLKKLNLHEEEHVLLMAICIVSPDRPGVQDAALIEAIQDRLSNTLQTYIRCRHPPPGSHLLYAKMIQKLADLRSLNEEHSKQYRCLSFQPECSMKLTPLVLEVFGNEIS
Glucagon-like peptide 1 receptor (Homo sapiens), sequence (P43220 whole entry, looked up): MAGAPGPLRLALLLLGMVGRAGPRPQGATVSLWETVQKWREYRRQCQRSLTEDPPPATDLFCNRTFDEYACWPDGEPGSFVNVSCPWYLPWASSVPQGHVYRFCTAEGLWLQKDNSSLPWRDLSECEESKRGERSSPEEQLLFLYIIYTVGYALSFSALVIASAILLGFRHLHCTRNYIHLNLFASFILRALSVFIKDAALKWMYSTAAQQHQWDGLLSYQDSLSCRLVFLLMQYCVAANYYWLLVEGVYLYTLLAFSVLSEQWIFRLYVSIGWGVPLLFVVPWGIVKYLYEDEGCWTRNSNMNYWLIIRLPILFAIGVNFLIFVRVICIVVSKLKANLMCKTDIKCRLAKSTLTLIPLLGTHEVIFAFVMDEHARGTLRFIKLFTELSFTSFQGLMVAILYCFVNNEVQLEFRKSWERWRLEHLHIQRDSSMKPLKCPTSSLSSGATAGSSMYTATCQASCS
Glutaminase kidney isoform, mitochondrial (Homo sapiens), sequence (O94925 whole entry, looked up, canonical isoform): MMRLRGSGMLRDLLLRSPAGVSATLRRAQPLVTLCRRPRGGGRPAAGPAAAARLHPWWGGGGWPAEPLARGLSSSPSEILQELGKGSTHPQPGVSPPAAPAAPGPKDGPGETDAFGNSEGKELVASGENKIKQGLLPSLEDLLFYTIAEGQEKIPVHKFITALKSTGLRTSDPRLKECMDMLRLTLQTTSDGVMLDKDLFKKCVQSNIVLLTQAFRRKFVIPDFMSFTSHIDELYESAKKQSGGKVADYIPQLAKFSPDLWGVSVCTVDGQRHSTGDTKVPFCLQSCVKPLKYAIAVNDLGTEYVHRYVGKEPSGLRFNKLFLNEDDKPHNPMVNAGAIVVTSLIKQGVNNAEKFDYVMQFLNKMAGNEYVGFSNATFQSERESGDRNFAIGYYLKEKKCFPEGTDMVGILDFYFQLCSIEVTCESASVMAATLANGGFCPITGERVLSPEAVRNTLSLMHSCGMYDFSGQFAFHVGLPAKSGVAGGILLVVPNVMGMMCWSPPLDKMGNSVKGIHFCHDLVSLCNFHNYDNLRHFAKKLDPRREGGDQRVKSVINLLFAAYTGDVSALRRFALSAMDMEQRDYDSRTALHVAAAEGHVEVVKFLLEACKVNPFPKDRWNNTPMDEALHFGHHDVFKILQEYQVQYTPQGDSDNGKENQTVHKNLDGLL

As for `Cc1c(O)cccc1C(=O)N[C@@H](CSc1ccccc1)[C@H](O)CN1C[C@H]2CCCC[C@H]2C[C@H]1C(=O)NC(C)(C)C`, the outcome in experiment [1] was inactive. The Potency result in experiment [2], in experiment [3] and in [4] was “inactive” throughout. In experiment [5], the Potency is 8.09 µM (active).

For `CN(N=O)C(=O)N[C@@H]1[C@@H](O)[C@H](O)[C@@H](CO)O[C@@H]1O`, in experiment [2], the Potency result is “inactive”.

For the compound `CCCCOC(=O)c1ccc(O)cc1`, the result in experiment [6], in experiment [1], in experiment [8] and in [9] was inactive. In addition, the max response in experiment [7] was 0.828% and -8.13%; in experiment [10] it was -11.5% and -9.16%. In addition, the activity change % (negative = inhibition) in [11] was -4.41% (inactive) and 2.19% (inactive). In addition, the Potency entry in experiment [2], in experiment [4] and in experiment [12] was “inactive” throughout.

As to `CCOC(=O)c1ccc(O)cc1`, the outcome in experiment [1], in experiment [8] and in experiment [9] was inactive. In addition, the values for the max response in experiment [7] and in experiment [10] were 3.41% and -7.61%, respectively. For the same compound, the activity change % (negative = inhibition) in experiment [11] is -5.55% (inactive). Also, the Potency result in experiment [2], in [3], in [4] and in [12] was “inactive” in each case.

With `CN(C)CCCO[C@@H]1[C@H]2OC(C)(C)O[C@H]2O[C@@H]1C(O)CO` (some centres undefined), the Potency entry in experiment [2] was “inactive”.

Take `Oc1cccc(O)c1`: the outcome in [6], in [1], in experiment [8] and in experiment [9] was inactive. The max response in [7] was -9.49%; in experiment [10], -5.21%. Moreover, the Potency result in experiment [2], in experiment [3], in experiment [4], in experiment [5] and in [12] was “inactive” each time.

On to `C[C@]12CC[C@@H]3c4ccc(O)cc4CC[C@H]3[C@@H]1CCC2=O`, for which the results for the max response in experiment [7] and in [10] were 5.7% and 4.88%, respectively. Moreover, the compound was called inactive in [8], in experiment [9], in experiment [14], in experiment [15], in experiment [16] and in experiment [17]. For the same compound, the activity change % (negative = inhibition) in [11] was 17.6% (inactive). The Potency entry in experiment [2] and in experiment [13] was “inactive” throughout.

Consider `Cc1cccc(Nc2cc(Cl)nc(SCC(=O)O)n2)c1C`, for which the outcome in experiment [6] and in experiment [8] was inactive. The max response in experiment [7] is -6%; in [10], -6.52%. The activity change % (negative = inhibition) in experiment [11] was -2.88% (inactive). Also, the Potency entry in [2], in [3], in [4] and in [5] was “inactive” throughout.

On to `NCCNCCNCCN`, for which the result in [6], in experiment [1], in [8] and in experiment [9] was inactive. Further, the max response in [7] is 1.23%; in experiment [10], -7.08%. In addition, the activity change % (negative = inhibition) in experiment [11] is -6.32% (inactive). Besides, the Potency result in experiment [2], in experiment [3], in experiment [4] and in experiment [5] was “inactive” each time.
